We go through 21 molecules from PubChem BioAssay (NCI).

Assay [1] is described as follows: NCI Yeast Anticancer Drug Screen. Data for the rad50 strain (AID 155).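 Also: 0% = growth of vehicle-only cultures of the same strain.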 The note with it: S. cerevisiae rad50 strain growth inhibition; at 50.0 µM; active compounds read high. In a few lines:
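Readout: growth inhibition relative to vehicle-treated cultures. Compound exposure was carried out in a genetically defined yeast strain deficient in DNA damage repair.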

Assay [2] is described as follows: NCI Yeast Anticancer Drug Screen. Data for the mec2-1 strain (AID 157). Particulars: S. cerevisiae mec2-1 strain, at 50.0 µM, active compounds read high. In a few lines: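 Vehicle-treated cultures served as reference for growth inhibition of compound-exposed mec2-1 yeast.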
The nature of assay [3]: NCI Yeast Anticancer Drug Screen. Data for the sgs1 mgt1 strain (AID 161).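 Also: 0% = growth of cultures given vehicle only.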 Particulars: S. cerevisiae sgs1 mgt1 strain, at 50.0 µM, active compounds read high. In a few lines: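 Test agents were incubated with a DNA-repair-mutant yeast strain. Growth was then read and compared against vehicle-treated controls.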
The nature of assay [4]: NCI Yeast Anticancer Drug Screen. Data for the cln2 rad14 strain (AID 165).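 Also: 0% = growth equal to vehicle treated cultures.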 The note with it: S. cerevisiae cln2 rad14 strain, at 50.0 µM, active compounds read high. In a few lines:
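Each compound was tested on cln2 rad14 yeast. Inhibition of growth was calculated against vehicle-exposed controls.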

A short description of assay [5]: NCI Yeast Anticancer Drug Screen. Data for the bub3 strain (AID 167). Particulars: S. cerevisiae bub3 mutant strain, at 50.0 µM, active compounds read high. In a few lines: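 Readout: yeast growth inhibition, expressed relative to vehicle-only wells. The test organism is a mutant strain from a panel with lesions in DNA repair or checkpoint genes.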
Assay [6] is described as follows: NCI Yeast Anticancer Drug Screen. Data for the mlh1 rad18 strain (AID 175). Particulars: S. cerevisiae mlh1 rad18 strain growth inhibition; at 50.0 µM; active compounds read high. In a few lines:
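Vehicle-treated cultures served as the reference for growth inhibition in a yeast strain carrying DNA damage repair alterations exposed to each compound.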

Structures are written as SMILES. Compounds without any hit were thinned out: in the full panel of roughly 79,000, 15% have a hit. A number with no mark means an inactive call. Active and inactive are the calls of the source. Rule as the data show it: active = growth inhibition above about 70%; inactive = the rest.

Regarding `CC(C)N1C(=O)c2cccc3c(Br)ccc(c23)C1=O`, the growth inhibition in assay [1] was 97.8% (active); in assay [2] it was 99.3% (active); in assay [3], 97.2% (active); in assay [4], 98.4% (active); in assay [5], 99.2% (active); in assay [6], 98.5% (active).

Take `COc1ccc2c(=O)c([Se]c3coc4cc(OC)ccc4c3=O)coc2c1`: the growth inhibition in assay [1] was 7.2%; in assay [2], -17.1%; in assay [3] it was 3.15%; in assay [4], -52.5%; in assay [5], -23.1%; in assay [6], 3.25%.

Consider `O=C1NC(Cc2ccccc2)C(=O)N2CCCC12` (stereo unspecified), for which the growth inhibition in assay [1] was 2.55%; in assay [2] it was -6.75%; in assay [3], -12.2%; in assay [4], -18.1%; in assay [5] it was -1.15%; in assay [6] it was 3.35%.

Regarding `O=[N+]([O-])c1ccc(N=NNc2ccc(N=Nc3ccccc3)cc2)cc1`, the growth inhibition in assay [1] was 12.1%; in assay [2], -18.8%; in assay [3], -1%; in assay [4], 6.7%; in assay [5] it was 0.1%; in assay [6], 4.6%.

Regarding `Cn1cnc([N+](=O)[O-])c1SC1=NCCS1`, the growth inhibition is 7.8% in assay [1]; -1.4% in assay [2]; 10.2% in assay [3]; 25.3% in assay [4]; 22.9% in assay [5]; -7.5% in assay [6].

Consider `C[Si](C)(CCCOCC1CO1)O[Si](C)(C)CCCOCC1CO1` (stereo unspecified), for which the growth inhibition was 26.9% in assay [1]; -29.4% in assay [2]; -5.05% in assay [3]; 17.6% in assay [4]; -8.4% in assay [5]; -31.1% in assay [6].

Take `Nc1nc(-c2ccccc2)nc2nc3[nH]c(=O)[nH]c(=O)c3nc12`: the growth inhibition in assay [1] was -12.3%; in assay [2] it was 5.25%; in assay [3] it was 22.8%; in assay [4] it was 0.95%; in assay [5] it was 19.1%; in assay [6], 2.95%.

`C=CCN=C1NC(=O)C(CC(=O)Nc2cccc(Cl)c2)S1` (stereo unspecified): the growth inhibition is -41% in assay [1]; -25% in assay [2]; -34.2% in assay [3]; 6.85% in assay [4]; -36.5% in assay [5]; -22.4% in assay [6].

On to `CCCCCCCCCCCC(=O)OCCS(=O)(=O)CCOC(=O)CCCCCCCCCCC`, for which the growth inhibition is 30% in assay [1]; 4.35% in assay [2]; -1.2% in assay [3]; -23.9% in assay [4]; 15.4% in assay [5]; 22.2% in assay [6].

Consider `CN(C)C1C(CO)C(CO)C1(C)C` (stereo unspecified), for which the growth inhibition in assay [1] is -5.5%; in assay [2] it was -8.5%; in assay [3] it was -3.9%; in assay [4], -11.9%; in assay [5], -2.25%; in assay [6], -7.55%.

As for `CNCCC(=O)c1ccccc1`, the growth inhibition in assay [1] was -20.9%; in assay [2], -14.3%; in assay [3], -14.4%; in assay [4], -64.8%; in assay [5], -17.6%; in assay [6] it was 2.25%.

`Cc1ccc(NC(=O)C(=O)C2NC(=S)NC2=O)c([N+](=O)[O-])c1` (stereo unspecified): the growth inhibition in assay [1] was 8.35%; in assay [2], 3.25%; in assay [3], 17.8%; in assay [4] it was 20.1%; in assay [5] it was 5.6%; in assay [6] it was 8.55%.

As for `CN(C)Cc1[nH]c2ccccc2c1Sc1ccccc1`, the growth inhibition is 0.85% in assay [1]; 2.4% in assay [2]; 24.6% in assay [3]; 6.2% in assay [4]; -27.9% in assay [5]; 30.8% in assay [6].

Consider `CC(=O)Nc1ccc(Sc2ccc(NC(C)=O)cc2O)c(O)c1`, for which the growth inhibition in assay [1] is 34.1%; in assay [2] it was 17%; in assay [3], 32%; in assay [4], -31.4%; in assay [5], 14.7%; in assay [6], 41.9%.

With `COC1=CC(=O)/C(=C(O)/C=C/c2ccccc2)C(=O)C1(C)C`, the growth inhibition was 3.2% in assay [1]; -1.65% in assay [2]; 16.9% in assay [3]; -2.5% in assay [4]; 14.6% in assay [5]; 29.4% in assay [6].

For the molecule `COc1ccc(N=C2c3cc([N+](=O)[O-])ccc3-c3c2cccc3[N+](=O)[O-])cc1`, the growth inhibition in assay [1] is -5.25%; in assay [2], -8.25%; in assay [3] it was -4.1%; in assay [4] it was -20.6%; in assay [5], 3.45%; in assay [6] it was -7.2%.

Turning to `NC(=O)C(=O)N/N=C1\C(=O)N(c2ccc(Cl)cc2Cl)C(=O)C1C(=O)Nc1ccc(Cl)cc1Cl` (stereo unspecified), the growth inhibition in assay [1] was -0.65%; in assay [2], -0.55%; in assay [3], -15.5%; in assay [4] it was 22.4%; in assay [5], -14.2%; in assay [6] it was -16.3%.

Consider `Cc1cccc(N=N/C(=N\NC(=O)c2cc(Cl)ccc2O)c2ccc(N(CCC#N)CCC#N)cc2C)c1`, for which the growth inhibition is 13.7% in assay [1]; -1% in assay [2]; 19.7% in assay [3]; 1.8% in assay [4]; 13.8% in assay [5]; -79.6% in assay [6].

Take `COc1ccc(/C=C2\N=C(c3cc(OC)c(OC)c(OC)c3)OC2=O)cc1`: the growth inhibition in assay [1] was 20.2%; in assay [2] it was 13.1%; in assay [3], 18.6%; in assay [4] it was 24.6%; in assay [5] it was 22.1%; in assay [6] it was 7.5%.

On to `COc1cc(NS(C)(=O)=O)ccc1Nc1c2ccccc2nc2c1[nH]c1ccc(NC3OC(CO)C(O)C(O)C3O)cc12` (stereo unspecified), for which the growth inhibition was 53.8% in assay [1]; -4.9% in assay [2]; 3.35% in assay [3]; 0.2% in assay [4]; -26.3% in assay [5]; -27.6% in assay [6].

On to `NC(Cc1ccccc1)C(=O)NCC(=O)Oc1ccc([N+](=O)[O-])cc1` (stereo unspecified), for which the growth inhibition was 36.5% in assay [1]; 20.4% in assay [2]; 20.1% in assay [3]; 18.1% in assay [4]; 2.35% in assay [5]; 23.1% in assay [6].
